FMDV inh: antivirals against foot and mouth disease virus | 1.2% of 410,000 active | FMDV antiviral cell-based qHTS | AID 1159524 | Potency, µM (top dose mostly 57.9 µM), hits mostly inhibitors; calls by dose curve; tested in HEK293T cells; note: read-out not given here; nearly all actives have a fitted effect of over 45% in size
AmpC detergent: inhibitors of E. coli AmpC beta-lactamase with detergent; AmpC hydrolysis of nitrocefin, absorbance 480 nm, 0.01% Triton; Potency, µM (titrated, usually from 114 µM), most hits filed as inhibitors; 0.041% of 370,000 active; AID 485294; note: nearly all actives have a fitted effect of over 25% in size
Target sequence (P00811 whole entry, looked up): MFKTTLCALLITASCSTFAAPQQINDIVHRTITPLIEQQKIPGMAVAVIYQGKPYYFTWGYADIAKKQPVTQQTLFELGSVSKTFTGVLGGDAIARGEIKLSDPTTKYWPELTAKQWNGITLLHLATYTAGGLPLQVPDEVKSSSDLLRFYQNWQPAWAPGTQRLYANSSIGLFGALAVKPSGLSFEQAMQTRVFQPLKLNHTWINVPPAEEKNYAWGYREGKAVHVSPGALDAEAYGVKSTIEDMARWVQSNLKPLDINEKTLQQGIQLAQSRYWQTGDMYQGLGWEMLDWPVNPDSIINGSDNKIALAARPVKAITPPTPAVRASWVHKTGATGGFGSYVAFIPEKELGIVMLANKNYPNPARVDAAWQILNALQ
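20 mM phosphate pH 7.0 + 0.01% (detergent screen) or 0.0001% Triton X-100; 5.3 nM AmpC reagent; cpd preinc 15 min RT; nitrocefin (800 uM stock) to start; A480 q20 s × 4 min; Activity was normalised to no-enzyme and no-compound control wells.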
AmpC inh no detg: AmpC beta-lactamase inhibition without detergent; P00811; AmpC nitrocefin hydrolysis, absorbance 480 nm, 0.0001% Triton; Potency, µM (highest dose often 57.1 µM), actives largely listed as inhibitors; 0.52% of 330,000 active; AID 485341; note: nearly all actives have a fitted effect of over 20% in size
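AmpC (5.3 nM in the dispensed reagent) in 20 mM phosphate pH 7.0 with 0.01% (detergent screen) or 0.0001% Triton X-100 was preincubated with compounds for 15 min at room temperature. Nitrocefin was then added from an 800 uM solution, and hydrolysis was followed at 480 nm.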
HCMV inh: human cytomegalovirus inhibition; HFF cells, HCMV-luciferase reporter, 72 h; hits give low values; 4.5% of 410,000 active; activity change, negative = inhibition, % at 57.5 µM; AID 1259415; in the data active = activity change below about -60%; inconclusive = no clear call, values can overlap the other calls; inactive = above about -39%
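Inhibition of viral replication was scored as loss of reporter luminescence in HFFs infected with HCMV-luciferase (MOI 1 PFU/cell) for 72 h; compounds tested at 2 doses, normalized to buffer and Salinomycin controls.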
HCV inh: inhibitors of hepatitis C virus infection; Huh7.5.1 HCVcc-Cre infection, luciferase reporter, 44 h; Potency, µM (highest dose often 41.8 µM), usual class: inhibitors; 3.4% of 340,000 active
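Compounds are dispensed onto cells plated 4 h earlier at 1,000 per well, with HCVcc-Cre virus (about 0.5 moi) added next. Following 44 h of culture, luminescent signal is measured for 15 sec after 15 min with substrate at room temperature.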
A number is an active result; 0 = inactive; ? = inconclusive; - = not tested or not shown; ! = repeats disagree. In the library only some 7.3% were active in any assay of this set; here they are far more common. Unless noted, calls come from the whole dose curve; as a rule, active = well fitted curve in the direction sought with a large enough effect; inconclusive = small, poorly fitted or top-dose-only effect, or another doubt; inactive = no such curve, though single readings can be large; an effect the other way counts as inactive or inconclusive.

SMILES | FMDV inh | AmpC detergent | AmpC inh no detg | HCMV inh | HCV inh
CC(C)(C)c1ccc(-c2noc(CCC(=O)NCC3CCCO3)n2)cc1 (stereo not drawn) | 0 | ? | 0 | -72 | ?
COc1ccc([N+](=O)[O-])cc1Nc1ncnc2ccccc12 | 0 | 0 | 0 | -61.9 | ?
Cc1cccc(C2=Nc3ccccc3N=C(c3cc(Cl)ccc3O)C2)c1 | 0 | 0 | - | 0 | -
COc1ccccc1-c1coc2cc(O)ccc2c1=O | 0 | - | - | - | -
COc1cccc(NC(=O)CSc2nc3c(sc4ccccc43)c(=O)n2CCCN2CCCC2)c1 | 0 | 0 | 0 | -102 | ?
C=CCCC1CN(Cc2ccc(OC)cc2)S(=O)(=O)c2c(NCc3cc(OC)c(OC)c(OC)c3)cccc2O1 (stereo not drawn) | - | - | - | 0 | -
O=C(NNC(=O)c1ccc(NC(=O)c2ccccc2)cc1)Nc1ccccc1 | 0 | 0 | 0 | -62 | 0
O=c1c2cc(N3CCOCC3)ccc2[nH]c(=S)n1Cc1ccc(Cl)cc1 | 0 | 0 | 0 | -86.6 | ?
CC(C)(C)OC(=O)N1CCCC(C(=O)Nc2ccc(C(=O)N3CCCCC3)cc2)C1 (stereo not drawn) | ? | - | 0 | ? | ?
COc1ccc2[nH]cc(C=O)c2c1 | 0 | 0 | 0 | 0 | 0
CCC(Oc1ccc2c(=O)c(-c3ccccc3OC)coc2c1)C(=O)OCc1ccccc1 (stereo not drawn) | 20µM | 0 | 0 | 0 | ?
COc1ccc(NC(=O)c2ccccc2SCc2ccccc2)cc1 | 0 | - | - | -106 | -
COc1cccc(NC(=O)CSc2nc3ccccc3c(=O)n2CCCC(=O)N2CCCC2)c1 | 0 | 0 | 0 | 0 | 0
CC(=O)Oc1ccc(OC(C)=O)c(S(=O)(=O)c2ccc(C)c(C)c2)c1 | 0 | 0 | 0 | 0 | 0
COc1cc(-c2cc(C(=O)N3CCN(c4ccccn4)CC3)c3ccccc3n2)cc(OC)c1OC | ? | 0 | 0 | 0 | 13µM
C[n+]1ccc(-c2ccccc2)c2ccccc21 | ? | 0 | 0 | -87 | ?
O=C(Nc1ccncc1)c1ccc(-c2ccccc2)cc1 | 0 | 0 | 0 | -77 | 10µM
COc1ccccc1NC1=NCCS1 | 0 | 0 | 0 | 0 | 0
CCCc1ccc(-c2cc(C(=O)N3CCN(c4ccccn4)CC3)c3ccccc3n2)cc1 | ? | 0 | 0 | -64 | ?
CCC(C)c1ccc(N(CC(=O)NC(C)(C)C)C(=O)CNC(=O)c2cccs2)cc1 (stereo not drawn) | 0 | 0 | 0 | ? | 0
Cc1ccc(COC(=O)c2ccc3ccccc3n2)cc1 | 0 | 0 | 0 | 0 | 0
COc1ccccc1CCNC(=O)CCn1c(=O)c2cccn2c2ccc(F)cc21 | 0 | 0 | 0 | ? | 0
CCOC(=O)c1ccc(NC(=O)CSc2nc3c(c(=O)n2-c2ccccc2OC)SCC3)cc1 | 0 | ? | 0 | 0 | ?
Cc1cc(C)cc(OCC(=O)NCC2CCCO2)c1 (stereo not drawn) | - | 0 | 0 | -65 | 0
COc1ccccc1Nc1cc(C)nc2c(C)ccc([N+](=O)[O-])c12 | ? | ? | 0 | -67 | ?
SMILES | FMDV inh | AmpC detergent | AmpC inh no detg | HCMV inh | HCV inh
CCOC(=O)c1cnc2ccc(OC)cc2c1NCCc1ccc(OC)c(OC)c1 | 17.8µM! | 0 | 0 | ? | 5.01µM
CC[C@H](CC[C@@H](C)[C@H]1CC[C@H]2[C@@H]3CC=C4C[C@@H](O)CC[C@]4(C)[C@H]3CC[C@]12C)C(C)C | 0 | - | - | - | -
COc1ccc2nc(S(=O)Cc3ncc(C)c(OC)c3C)[nH]c2c1 (stereo not drawn) | 0 | 0 | 0 | 0 | 2.2µM!
COc1ccc([N+](=O)[O-])cc1NCc1cccnc1 | 0 | 0 | 0 | 0 | 7.94µM
CCOc1ccccc1Nc1nnc(SCC(=O)Nc2nc(-c3ccc(OC)cc3)cs2)s1 | 0 | 0 | 0 | 0 | 0
O=C(/C=C/c1ccc(Cl)cc1)Nc1ccc(N2CCCCC2)cc1 | 0 | 0 | 0 | 0 | 0
CN(CC(=O)Nc1nc2ccccc2s1)S(=O)(=O)c1ccc(Br)cc1 | 35µM | 0 | 0 | 0 | ?
COc1ccc(CCNC(=O)Cn2cnc3scc(-c4ccccc4)c3c2=O)cc1OC | 0 | 0 | 0 | -101.9 | 0
COc1ccc(NC(=O)N2CCCC2C(=O)NC2CCCC2)cc1 (stereo not drawn) | 0 | ? | 0 | 0 | 0
O=C(CSc1ncn[nH]1)Nc1ccccc1Sc1ccc(Cl)cc1 | 16µM | 0 | 0 | ? | ?
Cc1cccc(NC(=O)c2nc(S(C)(=O)=O)ncc2Cl)c1 | 25µM | 0 | - | -108 | -
